# Measured values: PubChem BioAssay (NCATS)
# Inconclusive results are not listed. Entries that show only a call come without a potency. Values without a mark were called inactive. Calls of active or inactive are those of the source. The call rests on the fitted dose curve; in most records, active means well fitted curve in the direction sought with a large enough effect; inconclusive means small, poorly fitted or top-dose-only effect, or another doubt; inactive means no such curve, though single readings can be large; an effect the other way counts as inactive or inconclusive.
# Assay: qHTS of pediatric cancer cell lines to identify multiple opportunities for drug repurposing: Primary screen for Rh18 cells (AID 1347102); further: nearly all actives have a fitted effect of over 65% in size
# Conditions: Rh18 rhabdomyosarcoma viability, CellTiter-Glo luminescence, 48 h; series mostly up to 46 µM
# Method in brief: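 Viability after 48 h compound treatment at 37C, 500-1,000 cells/well, read as ATP luminescence with CellTiter-Glo. Primary screens used 11-point (MIPE, 0.78 nM-46 µM) or 8-point (NPC, 0.59 nM-46 µM) final concentrations; follow-up screens used 11-point dilutions.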
SMILES,Potency,"activity change, negative = cytotoxic"
C[N+](C)(C)CCOC(=O)CCC(=O)OCC[N+](C)(C)C,inactive,
C[C@]12C=CC(=O)C=C1CC[C@H]1[C@@H]3C[C@@H](O)[C@](O)(C(=O)CO)[C@@]3(C)C[C@H](O)[C@@]12F,inactive,
CC(=O)OCC1=C(C(=O)O)N2C(=O)[C@@H](NC(=O)Cc3cccs3)[C@H]2SC1,inactive,
CC(C)NNC(=O)c1ccncc1,inactive,
CCN(CC)CCNC(=O)c1cc(S(C)(=O)=O)ccc1OC,inactive,
O=C(O)CN(CCOCCOCCN(CC(=O)O)CC(=O)O)CC(=O)O,,14.5% [at 0.597 µM]
Cc1cccc(C)c1NC(=O)C(C)N (stereo not given),inactive,
CSc1ccc(C(=O)c2[nH]c(=O)[nH]c2C)cc1,inactive,
C[N+](C)(C)CCCCCCCCCC[N+](C)(C)C,inactive,
Cc1nnc(SCC2=C(C(=O)O)N3C(=O)[C@@H](NC(=O)Cn4cnnn4)[C@H]3SC2)s1,inactive,
NC(=O)N1c2ccccc2C=Cc2ccccc21,inactive,
CC(C(=O)O)c1ccc(CC2CCCC2=O)cc1 (stereo not given),inactive,
CCn1ccnc1CC1COc2ccccc2O1 (stereo not given),inactive,
COc1ccc([C@@H]2Sc3ccccc3N(CCN(C)C)C(=O)[C@@H]2OC(C)=O)cc1,inactive,
c1cnc(N2CCN(Cc3ccc4c(c3)OCO4)CC2)nc1,inactive,
CN1CCN(CC(=O)N2c3ccccc3C(=O)Nc3cccnc32)CC1,,9.39% [at 4.84 µM]
CN(C)CCOC(=O)COc1ccc(Cl)cc1,inactive,
Cc1ccc(=O)n(-c2ccccc2)c1,inactive,

SMILES,Potency,"activity change, negative = cytotoxic"
CN/C(=C\[N+](=O)[O-])NCCSCc1ccc(CN(C)C)o1,inactive,
CCCN(CCC)C(=O)C(CCC(=O)O)NC(=O)c1ccccc1 (stereo not given),inactive,
CCCOc1ccccc1-c1nc2n[nH]nc2c(=O)[nH]1,inactive,
O=C1CC2(CCCC2)CC(=O)N1CCCCN1CCN(c2ncccn2)CC1,inactive,
NC(Cc1ccc(Cl)cc1)C(=O)O (stereo not given),,15.1% [at 0.597 µM]
CC[N+](C)(C)c1cccc(O)c1,inactive,
CCc1c(C)[nH]c2c1C(=O)C(CN1CCOCC1)CC2 (stereo not given),inactive,
CC1=NS(=O)(=O)c2cc(Cl)ccc2N1,inactive,
C[N+](C)(C)CCOC(N)=O,inactive,
c1ccc2c(c1)CCCC2C1=NCCN1 (stereo not given),inactive,
CN(C)C(=O)Oc1cccc([N+](C)(C)C)c1,inactive,
CCN(CC)CC(=O)Nc1c(C)cccc1C,inactive,
COc1ccc(CN(CCN(C)C)c2ccccn2)cc1,inactive,
CCO/C([O-])=N/c1c[n+](N2CCOCC2)no1,inactive,
CN1C(=O)CC[C@H]1c1cccnc1,inactive,
Brc1c(NC2=NCCN2)ccc2nccnc12,inactive,
NC/C=C/C(=O)O,inactive,

# Assay: qHTS of pediatric cancer cell lines to identify multiple opportunities for drug repurposing: Primary screen for OHS-50 cells (AID 1347103); further: nearly all actives have a fitted effect of over 40% in size
# Conditions: OHS-50 osteosarcoma viability, CellTiter-Glo luminescence, 48 h; series mostly up to 57.3 µM
# Method in brief: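 Cells (500-1,000/well) rested 5 h, then received compounds for 48 h; metabolically active cells were measured by CellTiter-Glo luminescence. Final concentrations spanned up to 46 µM (MIPE, 11-point) or 0.59 nM-46 µM (NPC, 8-point) in primary screens, 11-point in follow-ups.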
SMILES,Potency,"activity change, negative = cytotoxic"
C[N+](C)(C)CCOC(=O)CCC(=O)OCC[N+](C)(C)C,inactive,
C[C@]12C=CC(=O)C=C1CC[C@H]1[C@@H]3C[C@@H](O)[C@](O)(C(=O)CO)[C@@]3(C)C[C@H](O)[C@@]12F,inactive,
CC(=O)OCC1=C(C(=O)O)N2C(=O)[C@@H](NC(=O)Cc3cccs3)[C@H]2SC1,inactive,
CC(C)NNC(=O)c1ccncc1,inactive,
CCN(CC)CCNC(=O)c1cc(S(C)(=O)=O)ccc1OC,inactive,
O=C(O)CN(CCOCCOCCN(CC(=O)O)CC(=O)O)CC(=O)O,,12.9% [at 0.73 µM]
Cc1cccc(C)c1NC(=O)C(C)N (stereo not given),inactive,
CSc1ccc(C(=O)c2[nH]c(=O)[nH]c2C)cc1,inactive,
C[N+](C)(C)CCCCCCCCCC[N+](C)(C)C,inactive,
Cc1nnc(SCC2=C(C(=O)O)N3C(=O)[C@@H](NC(=O)Cn4cnnn4)[C@H]3SC2)s1,inactive,
NC(=O)N1c2ccccc2C=Cc2ccccc21,inactive,
CC(C(=O)O)c1ccc(CC2CCCC2=O)cc1 (stereo not given),inactive,
CCn1ccnc1CC1COc2ccccc2O1 (stereo not given),inactive,
COc1ccc([C@@H]2Sc3ccccc3N(CCN(C)C)C(=O)[C@@H]2OC(C)=O)cc1,inactive,
c1cnc(N2CCN(Cc3ccc4c(c3)OCO4)CC2)nc1,inactive,
CN1CCN(CC(=O)N2c3ccccc3C(=O)Nc3cccnc32)CC1,,7.59% [at 6.18 µM]
CN(C)CCOC(=O)COc1ccc(Cl)cc1,inactive,
Cc1ccc(=O)n(-c2ccccc2)c1,inactive,

SMILES,Potency,"activity change, negative = cytotoxic"
CN/C(=C\[N+](=O)[O-])NCCSCc1ccc(CN(C)C)o1,inactive,
CCCN(CCC)C(=O)C(CCC(=O)O)NC(=O)c1ccccc1 (stereo not given),inactive,
CCCOc1ccccc1-c1nc2n[nH]nc2c(=O)[nH]1,inactive,
O=C1CC2(CCCC2)CC(=O)N1CCCCN1CCN(c2ncccn2)CC1,inactive,
NC(Cc1ccc(Cl)cc1)C(=O)O (stereo not given),,9.59% [at 0.73 µM]
CC[N+](C)(C)c1cccc(O)c1,inactive,
CCc1c(C)[nH]c2c1C(=O)C(CN1CCOCC1)CC2 (stereo not given),inactive,
CC1=NS(=O)(=O)c2cc(Cl)ccc2N1,inactive,
C[N+](C)(C)CCOC(N)=O,inactive,
c1ccc2c(c1)CCCC2C1=NCCN1 (stereo not given),inactive,
CN(C)C(=O)Oc1cccc([N+](C)(C)C)c1,inactive,
CCN(CC)CC(=O)Nc1c(C)cccc1C,inactive,
COc1ccc(CN(CCN(C)C)c2ccccn2)cc1,inactive,
CCO/C([O-])=N/c1c[n+](N2CCOCC2)no1,inactive,
CN1C(=O)CC[C@H]1c1cccnc1,inactive,
Brc1c(NC2=NCCN2)ccc2nccnc12,inactive,
NC/C=C/C(=O)O,inactive,
